# Assay outcomes deposited in PubChem by NMMLSC.
# Avidin bead fluor = avidin bead compound fluorescence profile | Avidin beads, compound fluorescence 488/530 nm, flow cytometry; stronger effect = higher value | fluorescence (KMESF) at 10 µM | 220,000 tested, 0.38% active | AID 1775; in the data active means fluorescence above about 47
# GSH bead fluor = GSH bead compound fluorescence profile; AID 1776; 190,000 tested, 0.25% active; GSH beads flow cytometry, compound fluorescence 488/530 nm; stronger effect = higher value; fluorescence (KMESF) at 10 µM; in the data active means fluorescence above about 89;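 further: glutathione beads carrying GST-tagged Bcl family fusion proteins plus one bare bead set; values are compound well signal with DMSO vehicle wells as background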
# RGS7-Gao reg = human RGS7-Galphao interaction regulation | P09471 | 220,000 tested, 0.35% active | binding response (% of control), % at 10 µM | Multiplexed bead flow cytometry, RGS7-Galphao binding; actives lie on both sides; in the data active means binding response below about 49% or above about 150%; inconclusive means no clear call, values can overlap the other calls; inactive means in between;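 further: fluorescent Galphao held in activated GDP-AlF4 state binding bead-coupled RGS7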
# Target sequence (P09471 whole entry, looked up): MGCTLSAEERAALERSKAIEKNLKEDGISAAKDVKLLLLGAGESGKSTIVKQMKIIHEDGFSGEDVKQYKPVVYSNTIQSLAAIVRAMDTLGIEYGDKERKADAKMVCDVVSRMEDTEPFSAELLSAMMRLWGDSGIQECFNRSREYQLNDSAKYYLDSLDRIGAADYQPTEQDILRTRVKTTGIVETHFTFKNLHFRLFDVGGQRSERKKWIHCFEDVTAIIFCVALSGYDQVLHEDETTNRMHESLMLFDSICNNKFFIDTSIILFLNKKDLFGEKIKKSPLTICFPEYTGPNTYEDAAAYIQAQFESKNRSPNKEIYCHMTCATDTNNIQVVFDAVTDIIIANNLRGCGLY
# RGS4-Gao reg = modulates binding of RGS4 to human Galphao. P09471. Multiplexed bead flow cytometry; actives lie on both sides. binding response (% of control), % at 10 µM. 220,000 tested, 0.33% active. AID 1415; in the data active means binding response below about 49% or above about 150%; inactive means in between;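 further: fluorescent Galphao activated with aluminum fluoride binding bead-coupled RGS4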
# RGS16-Gao HTS = modulates binding between human RGS16 and Galphao; AID 1441; 220,000 tested, 0.38% active; bead-based flow cytometry RGS16-Galphao binding, fluorescence; actives lie on both sides; binding response (% of control), % at 10 µM;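 further: Galphao activated by GDP with aluminum fluoride before binding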
# Target sequence (O15492 whole entry, looked up): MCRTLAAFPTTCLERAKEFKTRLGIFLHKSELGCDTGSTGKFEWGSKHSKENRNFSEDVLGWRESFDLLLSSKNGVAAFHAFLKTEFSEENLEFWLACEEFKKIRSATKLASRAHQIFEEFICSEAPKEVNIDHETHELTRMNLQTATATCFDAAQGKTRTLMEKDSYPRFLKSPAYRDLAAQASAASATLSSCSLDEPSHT
# Target sequence (P09471 whole entry, looked up): as the sequence (P09471 whole entry, looked up) above
# RGS8-Gao reg = human RGS8-Galphao interaction regulation | multiplexed bead flow cytometry, RGS8-Galphao binding; actives lie on both sides | response (percent of control binding), % at 10 µM | 220,000 tested, 0.34% active | AID 1423; in the data active means response below about 60% or above about 140%; inactive means in between;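 further: Galphao activated as the GDP aluminium fluoride complex binding bead-coupled RGS8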
# RGS-Gao = regulators of human RGS4-Galphao interaction. shares compounds with RGS16-Gao HTS. multiplexed bead flow cytometry, RGS–Galpha-o binding. RGS4–Galpha-o binding response, % at 10 µM. 1,600 tested, 99% active. AID 1504;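 further: fluorescently labeled Galpha-o bound to GDP with aluminium fluoride binding biotinylated RGS beads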
# Avidin counter = counter-screen: compounds disrupting biotin binding to avidin beads; shares compounds with RGS16-Gao HTS; streptavidin beads, fluorescein-biotin binding, flow cytometry; inhibition, % at 10 µM; 1,700 tested, under 10 active;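 active means inhibition above 50%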;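 further: median green fluorescence of gated singlet beads compared with DMSO control wells; 0% = DMSO wells and 100% = complete loss of bead fluorescence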
# RGS8-Gao confirm = confirmation of regulators of human RGS8-Galphao interaction; shares compounds with RGS16-Gao HTS; bead-based flow cytometry RGS8-Galphao binding, fluorescence; actives lie on both sides; binding response (% of control), % at 10 µM; 1,700 tested, 3% active; AID 1836; in the data active means binding response below about 72% or above about 130%; inactive means in between;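 further: Galphao activated as GDP AlF4 complex before binding bead RGS8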
# RGS7-Gao confirm = RGS7-Galphao interaction regulation, single point confirmation | shares compounds with RGS16-Gao HTS | bead-based flow cytometry RGS7-Galphao binding; actives lie on both sides | response (percent of control binding), % at 10 µM | 1,700 tested, 7.8% active | AID 1837; in the data active means response below about 75% or above about 130%; inactive means in between;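 further: fluorescent Galphao activated with GDP and aluminum fluoride binding bead-coupled RGS7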
# RGS16-Gao single = RGS16-Galphao interaction regulation, single point confirmation | shares compounds with RGS16-Gao HTS | bead-based flow cytometry, RGS16-Galphao binding; actives lie on both sides | response (% of control binding), % at 10 µM | 1,700 tested, 4% active; in the data active means response below about 74% or above about 130%; inactive means in between;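 further: Galphao activated as the GDP aluminium fluoride complex binding bead-coupled RGS16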
# RGS4-Gao confirm = confirmation of regulators of human RGS4-Galphao interaction. shares compounds with RGS16-Gao HTS. RGS4-Galphao binding, multiplexed bead flow cytometry; actives lie on both sides. binding response (% of control), % at 10 µM. 1,700 tested, 4% active; in the data active means binding response below about 74% or above about 130%; inactive means in between
# RGS19-Gao single = confirmation of regulators of human RGS19-Galphao interaction; shares compounds with RGS16-Gao HTS; bead-based flow cytometry RGS19-Galphao binding; actives lie on both sides; response (percent of control binding), % at 10 µM; 1,700 tested, 5% active; AID 1841; in the data active means response below about 50% or above about 160%; inactive means in between;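 further: 100% = no compound control and 0% = blank background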
# An asterisk follows results filed as active; i = inactive; ? = inconclusive; · = no result given; + = active, no number; [ ] = another dose, or the depositor's remark. The list is not random: actives were taken first. Their share in the collection is about 1.2%. Unless noted, how the calls were made is not given here.
SMILES,Avidin bead fluor,GSH bead fluor,RGS7-Gao reg,RGS4-Gao reg,RGS16-Gao HTS,RGS8-Gao reg,Avidin counter,RGS8-Gao confirm,RGS7-Gao confirm,RGS16-Gao single,RGS4-Gao confirm,RGS19-Gao single,others
Cc1ccc(S(=O)(=O)c2cc3ccccc3nc2N)cc1,14,19,101.6,98.5,102.7,99.6,·,·,·,·,·,·,
Cc1ccc2nc(-c3cc(N)cc(N)c3)oc2c1,29,18,80.5,84.5,87.5,92.9,·,·,·,·,·,·,
COc1ccc2c(c1)CCc1sc(NC(=O)c3ccco3)nc1-2,8,20,99.0,102.3,100.7,100.2,·,·,·,·,·,·,
COc1ccc(OC)c(C(=O)CSc2nnc(Cc3cccs3)n2C)c1,18,19,103.5,103.7,103.9,100.2,·,·,·,·,·,·,
Cc1ccc(S(=O)(=O)N/N=C\c2cc([N+](=O)[O-])ccc2Cl)cc1,26,34,104.6,102.4,102.6,100.8,·,·,·,·,·,·,
COc1ccc(Nc2nc3[nH]c(=O)cc(O)c3s2)cc1,2,14,20.7*,23.4*,12.3*,15.8*,-1.2,99.0,86.7,95.5,94.3,70.3,
O=C(C[n+]1cccc(CNC(=O)c2ccc(OC(F)F)cc2)c1)Nc1ccc(F)cc1,1,18,120.7,116.2,21.3*,90.9,-0.3,104.9,106.1,104.8,107.2,118.2,RGS-Gao=116.2*
CC(C)CCNC(=O)NC(=O)COC(=O)C1=COCCO1,2,17,17.2*,21.0*,9.2*,13.2*,-1.2,100.7,100.3,101.5,103.9,98.5,
O=c1c2ccccc2sn1-c1ccc(S(=O)(=O)N2CCCC2)cc1,4,9,89.4,92.5,-3.0*,30.8*,0.6,59.4*,85.4,40.3*,90.7,8.6*,RGS-Gao=92.5*
COC(=O)Nc1nnc(/C=C/c2ccc(OC)cc2)s1,8,19,96.1,97.7,49.1,90.2,·,·,·,·,·,·,
NS(=O)(=O)c1cccnc1Nc1c(Cl)cccc1Cl,108*,202*,179.1*[activator],208.5*[activator],213.3*[activator],127.9,0.4,104.1,108.0,106.5,105.7,102.8,
Cc1nc(NCc2ccco2)c2c(C)c(C)sc2n1,11,25,90.3,96.0,93.4,96.5,·,·,·,·,·,·,
N=C1C(c2nc3ccccc3s2)=C(O)CN1CCCO,34,16,100.1,99.0,100.8,102.7,·,·,·,·,·,·,
O=C(Nc1ccccc1)N1CCCN(c2ccc(C(F)(F)F)cc2[N+](=O)[O-])CC1,1,·,?,23.0*,21.2*,40.6*,-1.5,102.0,101.3,98.5,102.8,105.8,
Cc1ccc(C)n1-c1cccc(C(=O)O)c1,2,7,22.0*,84.0,91.2,49.2*,·,·,·,·,·,·,RGS-Gao=84.0*
Cc1ccc(NC(=S)N(Cc2ccccc2)C(C)C)cc1,1,·,?,27.1*,37.0,66.7,-0.5,103.6,106.3,104.7,105.8,108.8,
COc1ccc(NC(=O)CC(C)=O)c(OC)c1,9,·,?,100.6,99.3,102.0,·,·,·,·,·,·,
O=C(OCC(=O)N1CCc2ccccc21)c1ccccc1,5,27,103.3,105.7,106.2,103.3,·,·,·,·,·,·,
O=C(NCCN1CCN(Cc2ccc([N+](=O)[O-])cc2)CC1)C(=O)Nc1ccccc1,18,33,97.1,96.8,99.2,99.8,·,·,·,·,·,·,
O=C(NCCSc1ccccc1)c1ccc(Br)cc1,16,18,97.2,100.8,102.1,101.5,·,·,·,·,·,·,
O=C(COc1ccccc1)Nn1c(-c2ccccc2)nc2ccccc2c1=O,6,7,98.7,99.2,101.8,99.5,·,·,·,·,·,·,
COc1ccccc1-c1cc(C(F)(F)F)nc(S(=O)(=O)CCCC(=O)NC(C)C)n1,19,5,101.7,89.8,95.1,100.1,·,·,·,·,·,·,
COc1ccc(Cl)cc1S(=O)(=O)N1CCCC1,·,44,·,·,·,·,0.5,102.1,103.4,106.2,103.0,109.9,
Cn1nc(C(C)(C)C)c(NC(=O)c2ccc(F)cc2)c1C(C)(C)C,7,·,?,101.0,103.6,102.2,·,·,·,·,·,·,
Cc1ccc(-n2cccc2/C=C2/C(=N)N3C(=NC2=O)SN=C3S(C)(=O)=O)cc1Cl,5,10,45.1*,72.5,59.8,69.9,·,·,·,·,·,·,RGS-Gao=72.5*
SMILES,Avidin bead fluor,GSH bead fluor,RGS7-Gao reg,RGS4-Gao reg,RGS16-Gao HTS,RGS8-Gao reg,Avidin counter,RGS8-Gao confirm,RGS7-Gao confirm,RGS16-Gao single,RGS4-Gao confirm,RGS19-Gao single,others
O=C1OCC2OC(O)C(O)C(O)C2OC(=O)c2cc(O)c(O)c(O)c2-c2c(O)c(O)c3oc(=O)c4c(c(O)c(O)c5oc(=O)c2c3c54)-c2c1cc(O)c(O)c2O (stereo not given),5,·,?,48.3*,66.1,36.5*,0.3,37.1*,31.7*,75.2,47.2*,101.8,
CC(=O)N1CCN(c2ccc(NCc3cccs3)cc2)CC1,3,18,40.3*,49.6*,30.5,45.7*,1.4,105.2,103.5,101.3,99.4,108.0,
CC1Cc2ccccc2N1C(=S)NC(=O)C1(C)CC1(Cl)Cl (stereo not given),4,15,13.3*,8.4*,7.2*,30.8*,-0.1,98.8,99.3,100.5,101.2,98.5,
Cc1ccc(-n2nnnc2C(=Cc2ccc(N(C)C)cc2)c2nnnn2-c2ccc(C)cc2)cc1,·,17,18.3*,22.7*,10.6*,13.9*,1.3,112.6,99.6,118.3,102.1,90.8,
CCC(OC(=O)C1=Cc2ccccc2OC1)C(=O)NC1CCCC1 (stereo not given),·,18,·,·,·,·,-0.5,101.1,103.9,102.3,101.3,101.1,
CCOC(=O)c1sc(Nc2nc3cc4c(cc3s2)OCO4)cc1C,417*,102*,665.6*[activator],582.7*[activator],938.1*[activator],170.8*[activator],1.8,92.1,69.3*,79.8,79.9,48.0*,
CC1CCN(S(=O)(=O)c2cccc(C(=O)Oc3ccc([N+](=O)[O-])cc3)c2)CC1,8,11,114.1,96.7,24.0*,82.7,1.6,98.3,105.4,99.5,102.1,89.5,RGS-Gao=96.7*
